Compound activity: PubChem BioAssay, National Center for Advancing Translational Sciences (NCATS)
The list is not random: actives were taken first. Their share in the collection is about 0.35%.
Anesthetic bind – binds horse apoferritin like a general anesthetic; 350,000 tested, 0.074% active; apoferritin/1-aminoanthracene competitive binding, fluorescence; P02791; Potency, µM (highest dose often 77.5 µM), without a hit: top-dose activity change, negative = displacement, most hits filed as inhibitors; AID 485281; also: nearly all actives have a fitted effect of over 20% in size
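Steps: apoferritin (10 uM) was premixed with half-saturated 1-AMA in PBS, compounds were pin-transferred, plates stood 10 min at room temperature, fluorescence was read at 380/535 nm, and curves were fitted with a Hill equation.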
GLS inh – inhibitors of human glutaminase (GLS). GLS enzymatic activity, qHTS titration. Potency, µM (doses to about 45.5 µM), without a hit: at the top dose activity change, negative = inhibition, actives largely listed as inhibitors. 410,000 tested, 0.21% active
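Enzyme dispensed in phosphate buffer (45 mM, pH 8.2, 0.02% Tween-20), compounds pinned in, then 1 mM L-glutamine solution and the glutamate oxidase–HRP–Amplex Red mix added; fluorescence read immediately and again after 30 min at room temperature.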
B2AR arrestin – beta2AR (human) beta-arrestin recruitment activity; P07550; beta-arrestin recruitment to beta2AR, cell-based reporter; Potency, µM (series often up to 46.1 µM), without a hit: at the highest dose activation, usual class: activators; 330,000 tested, 0.02% active; AID 492947;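 also: 0% = DMSO controls and full agonism = EC100 isoproterenol or metaproterenol; nearly all actives have a fitted effect of over 65% in size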
Target sequence (P07550 whole entry, looked up): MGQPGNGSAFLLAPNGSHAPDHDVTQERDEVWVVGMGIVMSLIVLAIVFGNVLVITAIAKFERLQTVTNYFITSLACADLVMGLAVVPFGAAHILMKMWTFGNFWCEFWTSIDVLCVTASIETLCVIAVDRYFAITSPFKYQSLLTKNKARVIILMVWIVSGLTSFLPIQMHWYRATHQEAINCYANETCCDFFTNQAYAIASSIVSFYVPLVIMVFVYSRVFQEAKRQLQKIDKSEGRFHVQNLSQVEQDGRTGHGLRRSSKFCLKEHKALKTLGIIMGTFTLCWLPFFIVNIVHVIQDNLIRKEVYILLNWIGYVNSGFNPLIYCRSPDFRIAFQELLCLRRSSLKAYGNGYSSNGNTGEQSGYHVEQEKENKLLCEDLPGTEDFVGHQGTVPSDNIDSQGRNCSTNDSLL
Chronic BCR inh – inhibitors of chronic active B-cell receptor signaling | 340,000 tested, 0.05% active | ABC-DLBCL IkBa-CBG/CBR reporter, luminescence ratio, 4 h | AID 493014 | Potency, µM (series often up to 46.1 µM), without a hit: top-dose activity change, negative = inhibition, usual class: inhibitors; active = well fitted inhibition curve with a large enough effect in the signal ratio, with a control signal flat, not every such curve was filed as active; inconclusive = small, poorly fitted or top-dose-only effect, or effect the other way, or a change in a side signal; the % refers to the signal ratio;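 also: plate controls were basal doxycycline-induced cells for no effect and cells given 10 µM MG132 for full effect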
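Cell line TMD8 (human ABC DLBCL), stably expressing tet-inducible CBG68-IkBa fusion and CBR; IMDM/0.5% FBS; cpd up to 46 uM; dox induction, 4 h, 37C/5% CO2; dual luminescence; green/red ratio; MG132 control.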
MBNL1 CUG block – MBNL1-poly(CUG) RNA binding inhibition | Potency, µM (top dose mostly 57.5 µM), for the others: top-dose activity change, negative = inhibition, most hits filed as inhibitors | TR-FRET MBNL1-His/biotin-(CUG)12 binding, 665/545 ratio | AID 2675 | 280,000 tested, 0.036% active; active = well fitted inhibition curve with a large enough effect in the signal ratio, with a control signal flat, not every such curve was filed as active; inconclusive = small, poorly fitted or top-dose-only effect, or effect the other way, or a change in a side signal; inactive = no such curve, though single readings can be large or run the other way; the % refers to the signal ratio
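TR-FRET readout: Ex 340 nm, 665/545 nm emission ratio, normalized to buffer-only (basal) and MBNL1-(CUG)12 controls. Complex of MBNL1-His with Biotin-(CUG)12, compounds 92 nM–58 uM, incubated 60 min at room temperature.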
* marks the source's active call; other numbers are inactive results; ? = inconclusive; / = no result shown; [ ] = remark or other dose. Unless noted, calls follow the shape of the dose curve; as a rule, active = well fitted curve in the direction sought with a large enough effect; inconclusive = small, poorly fitted or top-dose-only effect, or another doubt; inactive = no such curve, though single readings can be large; an effect the other way counts as inactive or inconclusive. Unless noted, % is scaled to controls: 0 for no effect and ±100 for the full control effect; potency is read from the fitted curve at half-maximal effect.

SMILES	Anesthetic bind	GLS inh	B2AR arrestin	Chronic BCR inh	MBNL1 CUG block
C=C[C@]1(C)C[C@@H](OC(=O)CO)[C@]2(C)C(C)CC[C@]3(CCC(=O)[C@H]32)[C@@H](C)[C@@H]1O (stereo partly specified)	/	-5%	/	/	/
N/C(=N\N=C\c1ccc(Cl)cc1)N/N=C/c1ccc(Cl)cc1	/	24%	/	/	/
O=C(CN1N=C(c2ccc(Cl)cc2)CCC1=O)NCCc1ccccc1	?	2%	/	-3%	/
COc1cc(/C=C(\C#N)c2nc3ccccc3[nH]2)cc(Cl)c1OCc1ccccc1Cl	-17%	-2%	/	/	/
COc1ccccc1N1CCN(C(=O)c2nn(-c3ccc(C)cc3)c(=O)n(C)c2=O)CC1	2%	-6%	/	/	/
Cc1ccc(Nc2ccc(N3CCN(C(=O)c4cccc([N+](=O)[O-])c4)CC3)nn2)cc1	?	1%	/	9%	/
CC(C)c1ccc(NC(=O)C2CC2c2ccccc2)cc1 (stereo unspecified)	35µM*	-1%	1%	?	3%
S=c1[nH]nc(SCc2ccccc2)c2[nH]cnc12	/	7.1µM*	/	/	/
O=C(O)c1ccc(N/N=C/c2cc(Br)cs2)cc1	-4%	8.9µM*	0%	?	?
CC1(C)N=C(N)N=C(N)N1c1ccc(Cl)cc1	/	-13%	/	/	/
CCc1ccc(CNC(=O)Cn2nc(-c3ccccc3)ccc2=O)cc1	11µM*	4%	-2%	-25%	21%
CCOc1ccc(NC(=O)C(c2ccccn2)N(C(=O)CCl)c2ccc(OC)cc2)cc1 (stereo unspecified)	-6%	11%	0%	?	4%
O=C(Oc1c(CN2CCOCC2)cc(Cl)c2cccnc12)c1ccccc1Cl	-23%	?	3.5µM*	?	3%
Cn1c(N2CCCC2)nc2c1c(=O)n(Cc1ccc(Cl)cc1)c(=O)n2C	-15%	13µM*	0%	0%	5%
Cn1c(NCCCN2CCOCC2)nc2c1c(=O)n(Cc1ccc(Cl)cc1)c(=O)n2C	-14%	16µM*	0%	?	5%
COc1ccc2c(c1)c(C(=O)N/N=C/c1ccc(O)c(O)c1)c(C)n2C	-1%	7.1µM*	0%	?	?
O=c1[nH][nH]c2c(N=Cc3ccccc3O)ccc(F)c12	6%	11µM*	0%	9%	?
N#Cc1cc([N+](=O)[O-])ccc1NC(=O)COC(=O)CCC1CCCCC1	32µM*	/	-1%	4%	?
COc1cc(CN2CCN(S(=O)(=O)c3ccc(NC(C)=O)cc3)CC2)cc(OC)c1O	-13%	13µM*	-1%	?	-10%
O=c1[nH]nc(SCc2ccccc2)c(=O)[nH]1	-1%	-1%	0%	-5%	/
Cc1nn(-c2ccccc2)c2nc(-c3ccco3)cc(C(=O)O)c12	-4%	7.1µM*	-1%	0%	16%
CN(C)c1nc(=NCc2ccco2)ss1	-11%	?	2.2µM*	?	/
CO[C@@]1(NC(=O)CSC[C@@H](N)C(=O)O)C(=O)N2C(C(=O)O)=C(CSc3nnnn3C)CS[C@@H]21	/	23%	/	/	/
COc1ccc(C(=O)Cc2ccc(F)cc2)c(OC)c1	-17%	-1%	-1%	?	/
COc1cc(-c2nc3ccc(Cl)cn3c2Nc2ccc3c(c2)OCCO3)ccc1O	-4%	2%	/	/	/
O=C(O)C1Nc2c(O)cc(Cl)c([N+](=O)[O-])c2C2C=CCC12 (stereo unspecified)	-21%	3.2µM*	-1%	2%	?
COc1ccc(-c2cc(C(=O)NN)n(-c3ccccc3)n2)cc1	-11%	23%	0%	-7%	-8%
Cn1cnc2c1c(=O)n(Cc1ccc(F)cc1Cl)c(=O)n2C	-9%	8.9µM*	-1%	10%	-7%
COc1ccc2c(c1)Sc1ccccc1N2	-9%	18µM*	-1%	-8%	31%
